Results filed as inconclusive are left out. Activity calls are given as the source filed them. The call rests on the fitted dose curve; in most records, active means well fitted curve in the direction sought with a large enough effect; inconclusive means small, poorly fitted or top-dose-only effect, or another doubt; inactive means no such curve, though single readings can be large; an effect the other way counts as inactive or inconclusive.
Assay: qHTS of pediatric cancer cell lines to identify multiple opportunities for drug repurposing: Primary screen for Rh41 cells (AID 1347108); further: nearly all actives have a fitted effect of over 70% in size
Details: Rh41 rhabdomyosarcoma viability, CellTiter-Glo luminescence, 48 h; series mostly up to 46 µM
Summary of the method: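 500-1,000 cells/well; 5 h pre-incubation 37 °C/5% CO2; compound pinned; 48 h; CellTiter-Glo, 15 min RT; luminescence. MIPE 11-pt from 0.78 nM, NPC 8-pt from 0.59 nM final. Bortezomib 2.3 µM final as positive control.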
Potency means the concentration at half of the fitted maximal effect.

SMILES | Potency
COc1ccc(C(=O)c2c(C)n(CCN3CCOCC3)c3cc(I)ccc23)cc1 | 18.7 µM (active)
Nc1ccc(N=Nc2ccccc2)cc1 | inactive
O=S(=O)(F)Cc1ccccc1 | inactive
C=CCON=C(C[C@H]1O[C@@H]2O[C@]3(C)CC[C@@H]4[C@H](C)CC[C@@H]([C@H]1C)[C@@]24OO3)[C@H]1O[C@@H]2O[C@]3(C)CC[C@H]4[C@H](C)CC[C@@H]([C@@H]1C)[C@@]24OO3 | 0.469 µM (active)
O=C(Nc1ccncc1)C(=O)c1cn(Cc2ccc(Cl)cc2)c2ccccc12 | 0.0743 µM (active)
O=c1cccc2n1CC1CNC[C@H]2C1 | 11.8 µM (active)
COc1ccc(N(C(=O)Oc2c(C)cccc2C)c2ccnc(Nc3ccc(N4CCN(C)CC4)cc3)n2)c(OC)c1 | inactive
CCc1c(C(=O)C(N)=O)c2c(OCC(=O)O)cccc2n1Cc1ccccc1 | inactive
COc1ccc2c(c[n+](C)c3c4cc5c(cc4ccc23)OCO5)c1OC | 10.5 µM (active)
Cc1ccccc1-n1c(Cn2ncc3c(N)ncnc32)nc2cccc(C)c2c1=O | 0.935 µM (active)
CC(C)[C@]12O[C@@H]1[C@@H]1O[C@]13[C@]1(O[C@H]1C[C@@H]1C4=C(CC[C@@]13C)C(=O)OC4)[C@H]2O | 52.6 µM (active)
CC(C)[C@H]1C(=O)N[C@H](CO)Cc2c[nH]c3cccc(c23)N1C | inactive
COC1=C[C@@H]2[C@@H]3Cc4ccc(OC)c(O)c4[C@]2(CCN3C)CC1=O | 3.72 µM (active)
O=S(=O)(CC1CS1)c1ccc(Oc2ccccc2)cc1 (centres undefined) | 18.7 µM (active)
CC(C)(C)c1cc(C=C(C#N)C#N)cc(Br)c1O | inactive
CC(C)(C)C(O)C(Oc1ccc(Cl)cc1)n1cncn1 (centres undefined) | inactive
CC1(C)CC/C(=C/c2ccc(Cl)cc2)C1(O)Cn1cncn1 (centres undefined) | inactive

Assay: qHTS of pediatric cancer cell lines to identify multiple opportunities for drug repurposing: Confirmatory screen for A673 cells (AID 1347110);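 further: cells exposed to compound for 48 h before the viability read; nearly all actives have a fitted effect of over 65% in size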
Details: A673 Ewing sarcoma cell viability; series mostly up to 45.9 µM
Summary of the method: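 qHTS titration format: primary MIPE 0.78 nM-46 µM (11 pts), NPC 0.59 nM-46 µM; confirmation 11 pts. 48 h, CTG luminescence.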

SMILES | Potency
COc1ccc(C(=O)c2c(C)n(CCN3CCOCC3)c3cc(I)ccc23)cc1 | 26.1 µM (active)
O=C(Nc1ccncc1)C(=O)c1cn(Cc2ccc(Cl)cc2)c2ccccc12 | 0.414 µM (active)
Cc1ccccc1-n1c(Cn2ncc3c(N)ncnc32)nc2cccc(C)c2c1=O | inactive
CC(C)[C@]12O[C@@H]1[C@@H]1O[C@]13[C@]1(O[C@H]1C[C@@H]1C4=C(CC[C@@]13C)C(=O)OC4)[C@H]2O | 0.0928 µM (active)
O=C(N[C@H]1CN2CCC1CC2)c1ccc(Cl)cc1 | 1.65 µM (active)
CC(=Cc1csc(C)n1)[C@@H]1C[C@H]2O[C@@H]2CCC[C@H](C)[C@@H](O)[C@@H](C)C(=O)C(C)(C)[C@@H](O)CC(=O)O1 | 0.0185 µM (active)
CC=C(C)C(=O)N[C@@H](c1ccccc1)[C@@H](O)C(=O)O[C@H]1C[C@@]2(O)[C@@H](OC(=O)c3ccccc3)[C@@H]3[C@]4(OC(C)=O)CO[C@@H]4C[C@H](O)[C@@]3(C)C(=O)[C@H](OC(C)=O)C(=C1C)C2(C)C | 0.0329 µM (active)
CC(C)(C)C(O)C(Oc1ccc(Cl)cc1)n1cncn1 (centres undefined) | inactive
S=C(SSC(=S)N1CCCCC1)N1CCCCC1 | 10.4 µM (active)
C[C@H]1CCCC=CC2C[C@H](O)C[C@@H]2[C@H](O)C=CC(=O)O1 (some centres undefined) | 0.414 µM (active)
CCCCCC[C@H]1C(=O)O[C@H](C)[C@H](NC(=O)c2cccc(NC=O)c2O)C(=O)O[C@@H](C)[C@@H]1OC(=O)CC(C)C | 13.1 µM (active)
CC(=Cc1csc(C)n1)[C@@H]1C[C@H]2O[C@]2(C)CCC[C@H](C)[C@@H](O)[C@@H](C)C(=O)C(C)(C)[C@@H](O)CC(=O)O1 | 0.0074 µM (active)

Reference: PubChem BioAssay (NCATS)
